Test [1] is described as follows: BSK_4H_Eotaxin3: BioMAP Diversity Plus: 4H Assay for Eotaxin 3 Biomarker Activity (AID 2283000).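 On outcome: CCL26 protein level quantified by ELISA in parallel with SRB cytotoxicity check.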 Particulars: primary human endothelial cells (HUVEC); actives raise or lower the signal. The method in brief:
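HUVEC, 24 h post-dose, ELISA for Eotaxin-3/CCL26. Gain or loss of signal fitted bidirectionally vs DMSO baseline.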

Read-out in test [2]: Intercellular Adhesion Molecule 1 (ICAM1), ICAM1 (gene 3383)
Nature of the test: BSK_3C_ICAM1: BioMAP Diversity Plus: 3C Assay for Intercellular Adhesion Molecule 1 (ICAM1) Biomarker Activity (AID 2283003). Particulars: primary human endothelial cells (HUVEC); actives raise or lower the signal. The method in brief:
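ICAM-1 levels measured by ELISA after HUVEC cultures in the 3C system had been dosed for 24 h. Gain or loss of signal relative to DMSO was fitted in both directions.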

For test [3], the target named is human Retinoic Acid Receptor beta (RARb), RARB (gene 5915) (UniProt P10826). In words: ATG_RARb_TRANS: Attagene TRANS-FACTORIAL HepG2 Assay for human Retinoic Acid Receptor beta (AID 2283004; active means hit-call score of the fitted dose curve at least 0.9, where 1 is the maximum). The procedure, abridged:
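HepG2 cells transiently transfected with multiplexed GAL4-UAS reporter units expressing chimeric NR–Gal4 fusions; 24 h compound exposure. Reporter mRNA quantified by RT-PCR, 6-FAM labelling, HpaI digestion and capillary electrophoresis; gain-of-signal fitted against DMSO baseline.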

Test [4] has as its target Retinoic acid receptor alpha (Homo sapiens) (UniProt P10276). In words: ATG_RARa_TRANS: Attagene TRANS-FACTORIAL HepG2 Assay for human Retinoic Acid Receptor alpha (RARa) (AID 2283005; active means hit-call score of the fitted dose curve at least 0.9, where 1 is the maximum). The method in brief:
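HepG2 cells transiently transfected with multiple reporter units expressing chimeric RARα-GAL4 fusion, with GAL4-UAS-driven reporters. After 24 h compound exposure, reporter mRNA induction quantified by RT-PCR and capillary electrophoresis with fluorescent labeling; gain-of-signal fitted relative to DMSO control.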

Test [5] concerns the target Nuclear receptor subfamily 1 group I member 2 (Homo sapiens) (UniProt O75469). In words: ATG_PXR_TRANS: Attagene TRANS-FACTORIAL HepG2 Assay for human Pregnane X Receptor (PXR) (AID 2283008; active means hit-call score of the fitted dose curve at least 0.9, where 1 is the maximum). The method in brief: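 Fluorescence intensity of FAM-labelled, HpaI-digested reporter amplicons, separated by capillary electrophoresis, quantifies induction. HepG2 cells with PXR-Gal4 trans-reporter system were exposed 24 h; DMSO defines baseline.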

Test [6] addresses human Retinoic Acid Receptor gamma (RARg), RARG (gene 5916) (UniProt P13631). Nature of the test: ATG_RARg_TRANS: Attagene TRANS-FACTORIAL HepG2 Assay for human Retinoic Acid Receptor gamma (RARg) (AID 2283009; active means hit-call score of the fitted dose curve at least 0.9, where 1 is the maximum). The procedure, abridged: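 Transient transfection of HepG2 with multi-reporter constructs, then 24 h chemical treatment. Total RNA isolated, reverse-transcribed, PCR-amplified, fluorescently labelled and resolved by capillary electrophoresis; activity scored as mRNA induction versus DMSO.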

For test [7], the target named is human RAR-related Orphan Receptor beta (RORb), RORB (gene 6096) (UniProt Q92753). Nature of the test: ATG_RORb_TRANS: Attagene TRANS-FACTORIAL HepG2 Assay for human RAR-related Orphan Receptor beta (RORb) (AID 2283010; active means hit-call score of the fitted dose curve at least 0.9, where 1 is the maximum). The procedure, abridged:
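Readout is reporter-gene mRNA induction, detected as fluorescence after RT-PCR and capillary electrophoresis, fitted for gain of signal against DMSO controls. Transiently transfected HepG2 liver cells carrying GAL4-UAS reporter constructs were treated for 24 hours.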

Test [8] addresses human RAR-related Orphan Receptor gamma (RORg), RORC (gene 6097) (UniProt P51449). In words: ATG_RORg_TRANS: Attagene TRANS-FACTORIAL HepG2 Assay for human RAR-related Orphan Receptor gamma (RORg) (AID 2283011; active means hit-call score of the fitted dose curve at least 0.9, where 1 is the maximum). The method in brief: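 Readout: reporter transcript induction (RT-PCR, fluorescent primer extension, capillary electrophoresis) after 24 h compound exposure of transiently transfected HepG2 cells carrying a RORg-Gal4 chimera and GAL4-UAS reporters; DMSO served as baseline, with increasing signal fitted.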

Test [9] has as its target Retinoic acid receptor RXR-alpha (Homo sapiens) (UniProt P19793). Nature of the test: ATG_RXRa_TRANS: Attagene TRANS-FACTORIAL HepG2 Assay for human Retinoid X Receptor alpha (RXRa) (AID 2283012; active means hit-call score of the fitted dose curve at least 0.9, where 1 is the maximum). The procedure, abridged: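 Transient transfection of human HepG2 with multiple GAL4-UAS reporter constructs; 24 h compound exposure; total RNA isolated, reverse-transcribed, PCR-amplified, 6-FAM labelled, HpaI-cut, resolved by capillary electrophoresis. Positive-direction fit versus DMSO.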

Test [10] concerns the target human Retinoid X Receptor beta (RXRb), RXRB (gene 6257) (UniProt P28702). Nature of the test: ATG_RXRb_TRANS: Attagene TRANS-FACTORIAL HepG2 Assay for human Retinoid X Receptor beta (RXRb) (AID 2283013; active means hit-call score of the fitted dose curve at least 0.9, where 1 is the maximum). The procedure, abridged: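 Transfect HepG2 with GAL4-UAS multi-reporter constructs (chimeric NR-Gal4, TRANS format); dose compound 24 h; isolate RNA, RT-PCR, FAM primer extension, HpaI digest; quantify by capillary electrophoresis; positive direction vs DMSO.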

Read-out in test [11]: E-selectin (Homo sapiens) (UniProt P16581)
Nature of the test: BSK_3C_Eselectin: BioMAP Diversity Plus: 3C Assay for Eselectin Biomarker Activity (AID 2283015).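 On outcome: cell surface E-selectin protein quantified by ELISA 24 h after dosing.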 Particulars: primary human endothelial cells (HUVEC); actives raise or lower the signal. The procedure, abridged:
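Primary human umbilical vein endothelial cells (3C system) were dosed with chemical and cell-surface E-selectin measured by ELISA 24 h later. Bidirectional curve fitting used DMSO as negative control and baseline.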

Read-out in test [12]: Monocyte Chemoattractant Protein-1 (MCP1), CCL2 (gene 6347)
Nature of the test: BSK_3C_MCP1: BioMAP Diversity Plus: 3C Assay for Monocyte Chemoattractant Protein-1 (MCP1) Biomarker Activity (AID 2283017). The following applies: primary human endothelial cells (HUVEC); actives raise or lower the signal. The method in brief: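 Primary human umbilical vein endothelial cells (3C system) were exposed to test chemical for 24 h, after which MCP-1 was quantified by ELISA. Activity was fitted bidirectionally against DMSO as negative control and baseline.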

Read-out in test [13]: Monocyte Chemoattractant Protein-1 (MCP1), CCL2 (gene 6347)
Nature of the test: BSK_4H_MCP1: BioMAP Diversity Plus: 4H Assay for Monocyte Chemoattractant Protein-1 (MCP1) Biomarker Activity (AID 2283018). Particulars: primary human endothelial cells (HUVEC); actives raise or lower the signal. The procedure, abridged:
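ELISA read-out of MCP-1 from human vascular endothelial primary cells taken at 24 hours after compound exposure. Activity was fitted in both directions relative to DMSO, which served as negative control.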

Read-out in test [14]: Human Leukocyte Antigen - DR isotype (HLADR), HLA-DRA (gene 3122)
In words: BSK_3C_HLADR: BioMAP Diversity Plus: 3C Assay for Human Leukocyte Antigen - DR isotype (HLADR) Biomarker Activity (AID 2283019). The following applies: primary human endothelial cells (HUVEC); actives raise or lower the signal. The procedure, abridged: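 Primary human umbilical vein endothelial cells (3C system) were dosed with compound and cell-surface HLA-DR was quantified by ELISA at 24 h. Activity was fitted bidirectionally against DMSO as negative control and baseline.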

Read-out in test [15]: Interleukin-8 (IL8), CXCL8 (gene 3576)
Nature of the test: BSK_3C_IL8: BioMAP Diversity Plus: 3C Assay for Interleukin-8 (IL8) Biomarker Activity (AID 2283020). The following applies: primary human endothelial cells (HUVEC); actives raise or lower the signal. The procedure, abridged:
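ELISA read-out of IL-8 from human umbilical vein endothelium, measured 24 h after chemical dosing. Activity is expressed relative to DMSO negative control, with both increases and decreases fitted.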

Read-out in test [16]: Interleukin-1 alpha (IL1a), IL1A (gene 3552)
Nature of the test: BSK_BE3C_IL1a: BioMAP Diversity Plus: BE3C Assay for Interleukin-1 alpha (IL1a) Biomarker Activity (AID 2283016). The following applies: primary human bronchial epithelial cells; actives raise or lower the signal. The method in brief: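 BE3C primary human bronchial epithelium; cpd 24 h; IL-1a by ELISA; bidirectional fit vs DMSO; parallel SRB (0.1% SRB, 10% TCA fix, 560 nm) for cytotoxicity.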

Test [17] addresses human Peroxisome Proliferator-activated Receptor alpha (PPARa), PPARA (gene 5465) (UniProt Q07869). Nature of the test: ATG_PPARa_TRANS: Attagene TRANS-FACTORIAL HepG2 Assay for human Peroxisome Proliferator-activated Receptor alpha (PPARa) (AID 2283001; active means hit-call score of the fitted dose curve at least 0.9, where 1 is the maximum). The method in brief:
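Gain-of-signal endpoint: reporter mRNA induction relative to DMSO, detected by fluorescent RT-PCR and capillary electrophoresis. HepG2 cells transiently carried GAL4-UAS-driven reporter units plus NR-Gal4 fusion; exposure lasted 24 h.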

Test [18] is described as follows: BSK_3C_Proliferation: Cell Proliferation Assessment in the BioMAP Diversity Plus: 3C Assay (AID 2283006). Particulars: primary human endothelial cells (HUVEC). The procedure, abridged: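 Read-out is total protein by SRB absorbance at 560 nm, taken as a proxy for relative cell number. Primary human umbilical vein endothelium cultured below confluence was dosed for 48 h, TCA-fixed and SRB-stained; curves were fitted bidirectionally versus DMSO.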

Test [19] has as its target Peroxisome proliferator-activated receptor gamma (Homo sapiens) (UniProt P37231). In words: ATG_PPARg_TRANS: Attagene TRANS-FACTORIAL HepG2 Assay for human Peroxisome Proliferator-activated Receptor-gamma (PPARg) (AID 2283007; active means hit-call score of the fitted dose curve at least 0.9, where 1 is the maximum). The method in brief: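 Read-out: reporter mRNA induction, detected by fluorescence after RT-PCR and capillary electrophoresis. Transiently transfected human HepG2 liver cells carrying a chimeric NR-Gal4 construct were dosed for 24 h; activity was fitted upward relative to DMSO.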

Structures are written as SMILES. Records with an inconclusive call do not appear. Calls of active or inactive are those of the source. How the source made its calls, unless noted: active means hit-call score of the fitted dose curve at least 0.9, where 1 is the maximum; inactive means score below 0.9.

From PubChem BioAssay (EPA / NIEHS) come the findings set out here.

Chain of Peroxisome proliferator-activated receptor gamma (Homo sapiens) (P37231 whole entry, looked up, the tested form may be a part): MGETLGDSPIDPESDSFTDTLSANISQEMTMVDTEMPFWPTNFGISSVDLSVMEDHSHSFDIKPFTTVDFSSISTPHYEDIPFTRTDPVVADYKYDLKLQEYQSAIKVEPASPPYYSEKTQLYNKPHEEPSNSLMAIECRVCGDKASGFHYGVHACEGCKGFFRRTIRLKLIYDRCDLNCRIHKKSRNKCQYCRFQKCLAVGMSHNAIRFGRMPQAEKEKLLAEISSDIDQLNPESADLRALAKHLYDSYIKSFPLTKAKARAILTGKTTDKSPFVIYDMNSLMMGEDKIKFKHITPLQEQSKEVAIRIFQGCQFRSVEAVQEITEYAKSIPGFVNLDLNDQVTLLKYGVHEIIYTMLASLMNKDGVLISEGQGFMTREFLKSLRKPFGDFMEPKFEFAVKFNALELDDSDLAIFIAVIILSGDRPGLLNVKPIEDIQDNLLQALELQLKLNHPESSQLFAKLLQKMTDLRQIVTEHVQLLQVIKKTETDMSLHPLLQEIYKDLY
Chain of human RAR-related Orphan Receptor gamma (RORg), RORC (gene 6097) (P51449 whole entry, looked up, the tested form may be a part): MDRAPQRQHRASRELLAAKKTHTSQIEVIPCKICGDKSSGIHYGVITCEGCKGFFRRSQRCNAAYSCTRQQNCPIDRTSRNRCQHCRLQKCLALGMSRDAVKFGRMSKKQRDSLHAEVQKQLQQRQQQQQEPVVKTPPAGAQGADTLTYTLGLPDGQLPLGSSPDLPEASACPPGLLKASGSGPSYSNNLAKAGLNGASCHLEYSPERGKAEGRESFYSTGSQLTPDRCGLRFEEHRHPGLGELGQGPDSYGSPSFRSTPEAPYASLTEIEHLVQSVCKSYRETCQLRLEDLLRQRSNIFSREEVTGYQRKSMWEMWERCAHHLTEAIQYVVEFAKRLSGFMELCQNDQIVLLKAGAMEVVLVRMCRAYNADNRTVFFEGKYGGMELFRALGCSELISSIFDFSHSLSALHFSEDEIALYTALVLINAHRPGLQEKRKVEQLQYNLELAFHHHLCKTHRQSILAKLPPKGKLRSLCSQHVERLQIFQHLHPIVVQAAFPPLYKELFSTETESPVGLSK
Chain of human Retinoid X Receptor beta (RXRb), RXRB (gene 6257) (P28702 whole entry, looked up, the tested form may be a part): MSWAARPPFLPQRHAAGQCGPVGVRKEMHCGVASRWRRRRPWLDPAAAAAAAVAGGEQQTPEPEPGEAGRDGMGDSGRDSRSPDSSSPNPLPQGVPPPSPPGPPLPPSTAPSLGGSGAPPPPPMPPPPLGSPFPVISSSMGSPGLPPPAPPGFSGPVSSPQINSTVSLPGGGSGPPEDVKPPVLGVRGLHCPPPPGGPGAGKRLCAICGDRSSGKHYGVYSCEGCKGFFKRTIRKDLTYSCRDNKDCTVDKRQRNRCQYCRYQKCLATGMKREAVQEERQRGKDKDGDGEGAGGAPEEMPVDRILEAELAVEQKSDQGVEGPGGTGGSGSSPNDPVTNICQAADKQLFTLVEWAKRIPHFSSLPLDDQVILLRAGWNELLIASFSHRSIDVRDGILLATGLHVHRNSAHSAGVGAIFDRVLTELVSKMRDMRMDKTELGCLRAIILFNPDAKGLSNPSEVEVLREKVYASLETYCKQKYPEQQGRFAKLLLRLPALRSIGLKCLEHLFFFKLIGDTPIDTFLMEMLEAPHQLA
Chain of Retinoic acid receptor alpha (Homo sapiens) (P10276 whole entry, looked up, the tested form may be a part): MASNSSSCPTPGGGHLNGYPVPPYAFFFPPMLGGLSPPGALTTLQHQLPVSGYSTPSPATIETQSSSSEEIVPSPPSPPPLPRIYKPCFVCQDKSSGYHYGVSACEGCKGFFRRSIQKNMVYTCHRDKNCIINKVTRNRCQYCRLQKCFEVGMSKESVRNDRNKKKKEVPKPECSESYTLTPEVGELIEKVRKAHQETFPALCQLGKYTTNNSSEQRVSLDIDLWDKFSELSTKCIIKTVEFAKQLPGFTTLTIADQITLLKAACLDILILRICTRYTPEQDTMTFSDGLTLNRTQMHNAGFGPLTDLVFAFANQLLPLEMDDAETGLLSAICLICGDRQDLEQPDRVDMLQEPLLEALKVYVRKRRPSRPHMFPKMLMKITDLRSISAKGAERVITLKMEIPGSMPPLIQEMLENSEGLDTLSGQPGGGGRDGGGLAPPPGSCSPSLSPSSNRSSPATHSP
Chain of Retinoic acid receptor RXR-alpha (Homo sapiens) (P19793 whole entry, looked up, the tested form may be a part): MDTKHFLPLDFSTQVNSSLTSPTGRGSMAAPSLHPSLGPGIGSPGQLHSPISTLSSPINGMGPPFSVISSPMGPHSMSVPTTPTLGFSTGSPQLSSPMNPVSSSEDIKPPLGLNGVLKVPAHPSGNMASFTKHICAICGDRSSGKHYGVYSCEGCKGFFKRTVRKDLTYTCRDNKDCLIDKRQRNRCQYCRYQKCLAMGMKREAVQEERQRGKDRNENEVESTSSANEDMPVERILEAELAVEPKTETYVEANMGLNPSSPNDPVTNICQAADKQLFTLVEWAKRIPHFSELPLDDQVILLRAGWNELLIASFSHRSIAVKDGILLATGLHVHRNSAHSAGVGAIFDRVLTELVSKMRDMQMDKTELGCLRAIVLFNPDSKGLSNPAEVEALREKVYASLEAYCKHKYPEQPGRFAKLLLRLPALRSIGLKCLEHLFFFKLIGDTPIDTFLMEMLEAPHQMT
Chain of Nuclear receptor subfamily 1 group I member 2 (Homo sapiens) (O75469 whole entry, looked up, the tested form may be a part): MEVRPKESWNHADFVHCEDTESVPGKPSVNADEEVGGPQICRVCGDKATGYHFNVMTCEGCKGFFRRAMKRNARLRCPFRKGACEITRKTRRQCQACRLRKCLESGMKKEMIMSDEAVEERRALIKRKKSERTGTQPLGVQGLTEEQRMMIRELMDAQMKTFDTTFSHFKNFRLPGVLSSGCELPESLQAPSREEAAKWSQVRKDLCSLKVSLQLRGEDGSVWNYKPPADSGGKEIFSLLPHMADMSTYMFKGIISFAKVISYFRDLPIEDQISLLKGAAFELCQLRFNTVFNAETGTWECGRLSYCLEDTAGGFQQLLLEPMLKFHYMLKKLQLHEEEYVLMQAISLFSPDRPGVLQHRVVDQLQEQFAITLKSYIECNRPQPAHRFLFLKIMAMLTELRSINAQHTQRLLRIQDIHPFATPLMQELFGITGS
Chain of E-selectin (Homo sapiens) (P16581 whole entry, looked up): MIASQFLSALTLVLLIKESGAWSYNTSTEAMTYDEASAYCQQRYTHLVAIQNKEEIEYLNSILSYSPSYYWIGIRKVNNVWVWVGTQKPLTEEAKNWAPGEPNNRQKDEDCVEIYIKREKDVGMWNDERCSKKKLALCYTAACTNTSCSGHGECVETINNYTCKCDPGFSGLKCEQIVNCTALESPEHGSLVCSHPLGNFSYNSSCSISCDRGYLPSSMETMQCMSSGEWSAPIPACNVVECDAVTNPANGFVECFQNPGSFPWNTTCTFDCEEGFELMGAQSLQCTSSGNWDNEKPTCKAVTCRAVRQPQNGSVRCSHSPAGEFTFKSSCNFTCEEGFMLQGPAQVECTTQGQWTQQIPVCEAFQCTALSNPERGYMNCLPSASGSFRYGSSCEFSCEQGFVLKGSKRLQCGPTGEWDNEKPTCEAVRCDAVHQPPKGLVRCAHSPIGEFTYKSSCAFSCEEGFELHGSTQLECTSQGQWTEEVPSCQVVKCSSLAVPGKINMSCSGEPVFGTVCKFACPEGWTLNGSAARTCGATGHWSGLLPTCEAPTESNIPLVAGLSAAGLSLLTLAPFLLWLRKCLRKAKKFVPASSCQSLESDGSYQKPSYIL
Chain of human RAR-related Orphan Receptor beta (RORb), RORB (gene 6096) (Q92753 whole entry, looked up, the tested form may be a part): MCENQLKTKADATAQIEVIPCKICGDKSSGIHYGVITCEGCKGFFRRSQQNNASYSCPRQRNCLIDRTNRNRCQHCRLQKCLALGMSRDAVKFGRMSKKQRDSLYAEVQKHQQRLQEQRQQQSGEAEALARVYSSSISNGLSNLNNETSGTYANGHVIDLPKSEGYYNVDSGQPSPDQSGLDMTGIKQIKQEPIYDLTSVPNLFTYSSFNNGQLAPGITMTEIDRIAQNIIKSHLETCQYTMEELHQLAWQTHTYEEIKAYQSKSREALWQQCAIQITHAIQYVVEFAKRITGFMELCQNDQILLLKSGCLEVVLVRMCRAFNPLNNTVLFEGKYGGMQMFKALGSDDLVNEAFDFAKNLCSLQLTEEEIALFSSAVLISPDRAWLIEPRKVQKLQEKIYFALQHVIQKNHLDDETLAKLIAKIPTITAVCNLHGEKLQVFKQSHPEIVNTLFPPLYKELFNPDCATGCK
Chain of human Retinoic Acid Receptor beta (RARb), RARB (gene 5915) (P10826 whole entry, looked up, the tested form may be a part): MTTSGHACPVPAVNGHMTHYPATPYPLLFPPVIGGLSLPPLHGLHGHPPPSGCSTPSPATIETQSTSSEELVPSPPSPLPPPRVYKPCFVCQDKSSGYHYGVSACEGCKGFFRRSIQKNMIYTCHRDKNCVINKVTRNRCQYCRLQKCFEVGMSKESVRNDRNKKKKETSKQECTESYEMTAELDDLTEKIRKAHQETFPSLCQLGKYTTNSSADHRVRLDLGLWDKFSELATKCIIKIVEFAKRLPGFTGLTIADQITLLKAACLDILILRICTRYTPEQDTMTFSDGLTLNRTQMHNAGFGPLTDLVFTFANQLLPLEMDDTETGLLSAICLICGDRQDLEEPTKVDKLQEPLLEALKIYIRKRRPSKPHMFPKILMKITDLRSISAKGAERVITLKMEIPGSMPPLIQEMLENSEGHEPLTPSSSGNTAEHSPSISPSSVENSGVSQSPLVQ
Chain of human Peroxisome Proliferator-activated Receptor alpha (PPARa), PPARA (gene 5465) (Q07869 whole entry, looked up, the tested form may be a part): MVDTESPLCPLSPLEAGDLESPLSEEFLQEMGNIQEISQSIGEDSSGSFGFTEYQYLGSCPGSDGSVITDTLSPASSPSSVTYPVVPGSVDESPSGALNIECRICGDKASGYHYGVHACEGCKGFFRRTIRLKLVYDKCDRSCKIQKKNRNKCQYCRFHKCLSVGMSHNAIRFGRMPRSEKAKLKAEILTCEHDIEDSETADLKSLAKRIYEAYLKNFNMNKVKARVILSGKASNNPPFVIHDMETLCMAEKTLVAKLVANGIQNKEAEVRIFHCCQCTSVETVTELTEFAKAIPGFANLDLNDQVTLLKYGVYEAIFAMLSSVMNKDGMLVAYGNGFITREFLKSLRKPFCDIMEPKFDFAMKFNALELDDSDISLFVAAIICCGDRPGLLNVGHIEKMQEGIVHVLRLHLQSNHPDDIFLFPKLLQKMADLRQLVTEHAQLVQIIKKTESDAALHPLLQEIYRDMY

As a reminder, the AC50 is the concentration giving half of the maximal activity seen. With `CC1(C)C(C=C(Cl)Cl)C1C(=O)OC(C#N)c1cccc(Oc2ccccc2)c1` (configuration not stated), the result in [1], in test [2], in test [3], in [4], in [6] and in test [7] was inactive. The outcome in test [8], in [9], in test [10], in [11], in test [12] and in [14] was inactive. Moreover, in test [15], the outcome was inactive. For the same molecule, the AC50 in test [5] is 9.82 µM (active); in test [13] it was 9.17 µM (active).

Regarding `CC(C)NC(=O)N1CC(=O)N(c2cc(Cl)cc(Cl)c2)C1=O`, the outcome in test [1], in [2], in test [9], in test [12], in test [13] and in test [14] was inactive. In addition, in test [15], the outcome was inactive. In addition, in test [5], the AC50 was 10.6 µM (active).

In the case of `CCN(CC)C(=O)C(C)Oc1cccc2ccccc12` (configuration not stated), the AC50 in test [1] was 10.8 µM (active); in test [5], 0.503 µM (active). For the same molecule, the molecule was classed as inactive in test [7], in [8], in [9], in test [10], in [11] and in test [16]. Besides, the outcome in test [12], in [13], in test [14] and in test [15] was inactive.

On to `COC(=O)NS(=O)(=O)c1ccc(N)cc1`, for which the outcome in test [1], in [17], in [18], in [5], in [8] and in test [11] was inactive. Also, the outcome in test [12], in test [13], in test [14] and in [15] was inactive.

For the molecule `CCOP(=O)(OCC)Oc1nc(Cl)c(Cl)cc1Cl`, the AC50 was 30.5 µM (active) in test [1], 30.8 µM (active) in test [19], 24.6 µM (active) in test [14] and 20 µM (active) in [15]. Moreover, the outcome in [5], in [8], in test [9], in test [10], in test [11] and in test [12] was inactive. Further, the outcome in test [13] was inactive.

With `CNC(=O)N(C)c1nnc(C(C)(C)C)s1`, the result in test [1], in [3], in test [4], in test [5], in test [8] and in [9] was inactive. For the same molecule, the result in test [11], in test [12], in test [13], in test [14] and in [15] was inactive.

As to `N#Cc1c(Cl)cccc1Cl`, the outcome in test [1], in test [17], in test [19], in [9], in [10] and in test [11] was inactive. The result in test [16], in [12], in test [13] and in test [15] was inactive. Moreover, the AC50 in test [5] is 72.3 µM (active); in test [14], 3.97 µM (active).

With `CCSC(=O)N1CCCCCC1`, the result in test [1], in [2], in [3], in test [4], in test [19] and in [6] was inactive. The outcome in [7], in test [8], in [9], in [10], in [11] and in [16] was inactive. In addition, the outcome in test [12], in test [13], in test [14] and in test [15] was inactive. Besides, the concentration at half-maximal activity (AC50) in test [5] was 84.4 µM (active).

With `CCCCOCN(C(=O)CCl)c1c(CC)cccc1CC`, the AC50 in test [1] was 36.1 µM (active); in test [11], 19.3 µM (active); in [12] it was 30.2 µM (active); in test [13], 25.6 µM (active); in [14], 31 µM (active); in test [15], 34.5 µM (active). Moreover, the molecule was called inactive in [17], in [5], in test [7], in test [9] and in test [10].

In the case of `CCNC(=O)NC(=O)C(C#N)=NOC`, the result in test [1], in test [4], in [7], in test [8], in test [9] and in [11] was inactive. Moreover, the result in test [12], in [13], in [14] and in test [15] was inactive.
